HT1080 IDH1KD tx = HT-1080 IDH1 knockdown cell toxicity (counter line) | HT-1080 IDH1 knockdown viability, ATP luminescence, 48 h | 360,000 compounds, 2% hits | Potency, µM (series often up to 46.1 µM), for inactives: top-dose activity, negative = toxicity, actives largely listed as cytotoxic | AID 686971;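 also: potency is read from the fitted curve at half-maximal effect; 0% = DMSO wells and -100% = cell-free medium wells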
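Cytotoxicity counter-line: IDH1KD HT-1080, 48 h, CellTiter-Glo. Curves classed by r2, magnitude and activity.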
TDP1 cell CPT = growth inhibition of DT40 Tdp1-/-;hTDP1 cells with camptothecin (screen for TDP1 inhibitors) | 420,000 compounds, 12% hits | chicken DT40 Tdp1-/-;hTDP1 cells + 20 nM CPT, ATP luminescence, 48 h | Potency, µM (doses to about 46.2 µM), for the others: at the top dose activity change, negative = growth inhibition, actives largely listed as inhibitors; also: potency is read from the fitted curve at half-maximal effect; nearly all actives have a fitted effect of over 55% in size
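Chicken DT40 Tdp1-/- cells stably complemented with human TDP1 were seeded at 400 cells/well in medium containing 20 nM camptothecin, exposed to pin-transferred compounds, and grown at 37 °C for at least 48 hr. Viability was read as ATP luminescence.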
DT40 TDP1 no CPT = qHTS for Inhibitors of human tyrosyl-DNA phosphodiesterase 1 (TDP1): qHTS in cells in absence of CPT. AID 686978, 2013. Potency, µM (highest dose often 46.2 µM), for the others: at the highest dose activity change, negative = growth inhibition, actives largely listed as inhibitors. DT40 Tdp1-/- hTDP1 cells, no CPT, ATP luminescence, 48 h. 420,000 compounds, 15% hits; also: potency is read from the fitted curve at half-maximal effect; nearly all actives have a fitted effect of over 55% in size
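Seeded 400 DT40-hTDP1 cells/well (vehicle DMSO, no 20 nM CPT); pinned compounds; ≥48 hr at 37 °C; CellTiter-Glo luminescence as viability measure.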
IL-1B inflam inh = blocks inflammasome-driven IL-1 beta release. THP-1 LPS/ATP IL-1B secretion, AlphaLISA, 16 h; stronger effect = lower value. activity change, % at 57.5 µM. AID 743279. 360,000 compounds, 4.7% hits; in the data active = activity change below about -50%; inconclusive = mostly about -30% to -49%
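THP-1 cells pretreated 1 hr with compounds (up to 57.5 uM final), then stimulated with LPS (250 ng/mL final) plus ATP (1.25 mM final); secreted IL-1B measured by AlphaLISA after 16 hr, decreased signal indicating inhibition.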
HT1080NT lethal = kills 2HG-producing HT-1080-NT fibrosarcoma cells; HT-1080-NT fibrosarcoma viability, CellTiter-Glo ATP luminescence, 48 h; 360,000 compounds, 1.6% hits; Potency, µM (top dose mostly 46.1 µM), without a hit: at the highest dose activity, negative = less viability, hits mostly cytotoxic;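 also: NT is the 2HG producing partner of a matched IDH1 knockdown line; potency is read from the fitted curve at half-maximal effect; 0% = DMSO-treated cells and -100% = media-only wells without cells; nearly all actives have a fitted effect of over 55% in size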
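Fibrosarcoma NT cells, 750 per well in 5% FBS RPMI, were exposed to compound for 48 hours. Viability: CellTiter-Glo luminescence.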
* = called active by the depositor; ? = inconclusive; · = no result given; [ ] = dose if it differs, or a comment. A selection: hits, their analogues and other compounds. The true share with any hit is near 19%. Unless noted, calls follow the shape of the dose curve; as a rule, active = well fitted curve in the direction sought with a large enough effect; inconclusive = small, poorly fitted or top-dose-only effect, or another doubt; inactive = no such curve, though single readings can be large; an effect the other way counts as inactive or inconclusive. Unless noted, % is scaled to controls: 0 for no effect and ±100 for the full control effect.

SMILES	HT1080 IDH1KD tx	TDP1 cell CPT	DT40 TDP1 no CPT	IL-1B inflam inh	HT1080NT lethal
COCCCNCCCCSc1ccc(Cl)cc1	-15.7%	-19.9%	?	-15.5	-10.6%
CCOc1ccc2cc(S(=O)(=O)N3CCCCC3)ccc2c1	-2.2%	29.1µM*	?	8.3	-17.4%
COc1ccc(NC(=O)N2CC3(CCN(C(=O)c4csnn4)CC3)C2)cc1	·	4.3%	-3.8%	·	·
CCC(C)NCCOCCOc1cc(C)c(Cl)c(C)c1 (centres undefined)	20.6µM*	25.9µM*	14.6µM*	?	20.6µM*
CC(=O)c1c(C)[nH]c(C(=O)OCC(=O)c2ccc(Br)cc2)c1C	-11.4%	?	18.4µM*	22.9	-18.4%
CN(Cc1ccc(Cl)cc1)C(=O)c1[nH]c(C(F)(F)F)nc1-c1ccccc1	-3.1%	-6.5%	-20.7%	25.4	5.1%
[S-]C(=Nc1ccc(Cl)cc1)N[n+]1ccccc1	21.9%	?	?	-22.9	8.3%
CN(C(=O)COC(=O)C1CCN(S(=O)(=O)c2ccc3c(c2)OCCO3)CC1)C1CCCCC1	12.5%	-2.8%	-18.6%	11.6	1.5%
Cn1cc(Cl)c(-c2n[nH]c(=S)n2C2CCCCC2)n1	-8.0%	0.1%	12.9%	12.2	-0.7%
Cc1cc(C)c(C)c(S(=O)(=O)N2CCC(C(=O)N3CC(C)CC(C)C3)CC2)c1C (centres undefined)	-10.0%	18.4µM*	25.9µM*	-74.7*	-2.5%
CCN(C(=O)CSc1nc2ccccc2c(=O)n1Cc1ccc(C)cc1)C1CCS(=O)(=O)C1 (centres undefined)	6.6%	?	?	-5.1	3.5%
CC(=O)Nc1sc(C)c(C)c1C(=O)OCC(=O)N(CC(C)C)c1c(N)n(Cc2ccccc2)c(=O)[nH]c1=O	0.0%	23.1µM*	5.8µM*	2.0	-3.5%
COc1ccc(CCC(=O)NCc2nc3cccnc3n2Cc2ccc(C)cc2)cc1	·	?	23.1µM*	·	·
CN(Cc1ccccc1)C(=O)c1cccc(NC(=O)Cc2cccc([N+](=O)[O-])c2)c1	-5.5%	?	23.1µM*	?	-17.8%
CCOC(=O)c1c(NC(=O)COC(=O)c2ccc(O)cc2)sc(C(=O)NC)c1C	-11.1%	18.4µM*	20.6µM*	13.5	-7.0%
Cn1c(NCC(O)CO)nc2c1c(=O)n(Cc1ccc(Cl)c(Cl)c1)c(=O)n2C (centres undefined)	-4.1%[9.24 µM]	?	?	-6.5	-10.7%
C=CC1=CCN(S(=O)C(C)(C)C)[C@@H]1CCO (some centres undefined)	10.9%	-16.3%	-13.9%	5.8	10.7%
O=C1CCCC2=C1C(c1ccsc1)CC(=O)N2c1ccccc1F (centres undefined)	-6.5%	-0.3%	-9.1%	-7.9	-9.1%
Cc1ccc(C)c(S(=O)(=O)N2CCN(CC(=O)NC(=O)NCc3ccccc3)CC2)c1	-15.2%	-7.4%	?	-12.2	-28.2%
COc1cc2cc(CN(Cc3cccnc3)C(=O)Nc3ccccc3)c(=O)[nH]c2cc1OC	6.8%	?	?	?	5.7%
C=CCC1(NCc2ccco2)CCN(CC)CC1	-4.2%	-21.8%	0.2%	-14.1	-6.3%
Nc1n[nH]c(N)c1N=Nc1cccc(C(F)(F)F)c1	-3.4%	-6.2%	-10.5%	-26.0	-8.2%
N#Cc1ccc2ccn(CC(=O)NC3CCCCC3)c2c1	-6.8%	1.7%	-17.5%	-2.5	-7.8%
Cc1ccc(Nc2nc3c(s2)CCC3)c(C)c1	-7.3%	?	?	-20.3	-14.7%
CCn1c2ccccc2c2nnc(SCc3ccc(C(=O)OC)o3)nc21	-15.3%	18.4µM*	23.1µM*	-20.9	-6.6%
CCOC(=O)c1cc(-c2ccc(OC)cc2)n(CCC(=O)NC2CCCCC2)c1C	·	20.6µM*	16.4µM*	·	·
CCCC(=O)Nc1ccc2c(c1)nc(CN1CCN(C(=O)OCC)CC1)n2C(C)C	·	0.651µM*	0.0651µM*	·	·
Cc1ccc(/C=N/NC(=O)c2cc3c(ccc4ccccc43)o2)cc1[N+](=O)[O-]	3.1%	25.9µM*	?	-16.8	12.7%
CC(O)(COc1ccccc1)c1ccc2c(c1)CN(Cc1cccc3cccnc13)CCO2 (centres undefined)	·	14.2%[9.04 µM]	?	·	·

Screening results (PubChem BioAssay)
